Experimental data published in publication PMC5540273 (PLoS ONE, 2017).

Assays:
Details in all cases: concentration: 1 μM, replicates: in singlicate; n = 1
[1] = tested on: RPS6KA5(Kin.Dom.2-C-terminal)
[2] = tested on: T1, RSK1(Kin.Dom.1-N-terminal)
T1 construct: gene RPS6KA1

[3] = tested on: T2, RSK1(Kin.Dom.2-C-terminal)
T2 construct: gene RPS6KA1

[4] = tested on: T3, RSK2(Kin.Dom.1-N-terminal)
T3 construct: gene RPS6KA3

[5] = tested on: T4, RSK2(Kin.Dom.2-C-terminal)
T4 construct: gene RPS6KA3

[6] = tested on: T5, RSK3(Kin.Dom.1-N-terminal)
T5 construct: gene RPS6KA2

[7] = tested on: T6, RSK3(Kin.Dom.2-C-terminal)
T6 construct: gene RPS6KA2

[8] = tested on: T7, RSK4(Kin.Dom.1-N-terminal)
T7 construct: gene RPS6KA6

[9] = tested on: T8, RSK4(Kin.Dom.2-C-terminal)
T8 construct: gene RPS6KA6

S6K1 = tested on: S6K1
SBK1 = tested on: SBK1
SGK2 = tested on: SGK2
SGK3 = tested on: SGK3
SGK = tested on: SGK
SIK2 = tested on: SIK2
SIK = tested on: SIK
SLK = tested on: SLK
SNARK = tested on: T9, SNARK
T9 construct: gene NUAK2

SNRK = tested on: SNRK
SRC = tested on: SRC
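Note: KINOMEscan kinase panel screen.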

Row | Structure (SMILES) | %Inh [1] | %Inh [2] | %Inh [3] | %Inh [4] | %Inh [5] | %Inh [6] | %Inh [7] | %Inh [8] | %Inh [9] | %Inh (S6K1) | %Inh (SBK1) | %Inh (SGK2) | %Inh (SGK3) | %Inh (SGK) | %Inh (SIK2) | %Inh (SIK) | %Inh (SLK) | %Inh (SNARK) | %Inh (SNRK) | %Inh (SRC)
1 | Cn1ccc2ncnc(Oc3ccc(NC(=O)Nc4cccnc4)c(Cl)c3)c21 | 13% | 0% | 41% | 1% | 0% | 0% | 17% | 0% | 3% | 0% | 0% | 8% | 0% | 3% | 0% | 19% | 9% | 0% | 0% | 16%
2 | Cc1ccc(NC(=O)c2cccc(C#N)c2)cc1-c1ccc(C(=O)Nc2ccncc2)cc1 [GSK1398463] | 1% | 24% | 0% | 0% | 6% | 9% | 0% | 0% | 1% | 11% | 0% | 10% | 2% | 0% | 15% | 0% | 0% | 0% | 17% | 26%
3 | C[C@H]1CC[C@@H](C(=O)Nc2ccccc2)CN1c1cc(-c2ccc3c(N)n[nH]c3c2)nc(N)n1 [GSK2283293] | 0% | 18% | 8% | 0% | 21% | 0% | 9% | 0% | 23% | 0% | 9% | 0% | 7% | 0% | 0% | 0% | 0% | 7% | 0% | 0%
4 | CN1c2ccc(-c3ccc(C(=O)NCCO)cc3)cc2-c2[nH]ncc2S1(=O)=O | 14% | 0% | 26% | 12% | 41% | 0% | 35% | 3% | 27% | 33% | 0% | 23% | 0% | 10% | 16% | 16% | 25% | 0% | 0% | 46%
5 | COc1ccc(NC(=O)Nc2ccc(C)c(-c3ccc(C(=O)Nc4ccncc4)cc3)c2)cc1 [GSK1398475] | 0% | 16% | 3% | 0% | 0% | 0% | 0% | 0% | 22% | 0% | 0% | 0% | 10% | 0% | 0% | 7% | 0% | 0% | 0% | 0%
6 | Nc1n[nH]c2nnc(-c3ccccc3)cc12 [SB-517389] | 2% | 28% | 9% | 0% | 76% | 4% | 24% | 0% | 25% | 25% | 10% | 0% | 19% | 0% | 0% | 0% | 0% | 0% | 2% | 0%
7 | Clc1cc(Nc2ncnc3cc[nH]c23)ccc1OCc1ccccn1 | 1% | 0% | 28% | 10% | 0% | 26% | 20% | 2% | 28% | 29% | 41% | 24% | 28% | 31% | 8% | 16% | 21% | 27% | 26% | 15%
8 | COC(=O)c1c(-c2ccccc2)c2cc(Cl)ccc2c(=O)n1Cc1ccc(S(C)(=O)=O)cc1 | 0% | 5% | 11% | 5% | 15% | 9% | 6% | 0% | 8% | 0% | 0% | 0% | 9% | 0% | 9% | 2% | 19% | 18% | 0% | 23%
9 | COc1cc2ncnc(Nc3ccc(OCc4ccccc4Br)c(Cl)c3)c2cc1OC.Cl [GI261590] | 0% | 32% | 0% | 0% | 3% | 100% | 0% | 0% | 0% | 11% | 7% | 11% | 0% | 4% | 12% | 0% | 86% | 0% | 0% | 0%
10 | COc1ccc(-c2oc3ncnc(N)c3c2-c2ccc(OC)cc2)cc1 [SB-589132] | 0% | 29% | 30% | 9% | 30% | 5% | 0% | 0% | 69% | 16% | 0% | 5% | 0% | 9% | 2% | 1% | 20% | 0% | 0% | 40%
